This is part of a sample that, as a whole, favours compounds with a hit. Of some 83,000 tested, about 20% had one in any assay.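 Cell lines were cultured in 96-well plates, exposed to a single compound concentration, and assessed for percent growth 48 hours later.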 Calls of active or inactive are those of the source. How the source made its calls: active means growth percent below 10; inactive means the rest.
Assays:
Test in all cases: NCI-60 one-dose screen, 48 h (100 = growth as untreated, 0 = no growth, -100 = all killed)
Settings in all cases: 10 µM unless noted
HCT-15 colon = test system: HCT-15 colon
HT29 colon = test system: HT29 colon
SNB-75 CNS = test system: SNB-75 CNS
SNB-19 CNS = test system: SNB-19 CNS
U251 CNS = test system: U251 CNS
PC-3 prostate = test system: PC-3 prostate
SK-MEL-5 melanoma = test system: SK-MEL-5 melanoma
UACC-62 melanoma = test system: UACC-62 melanoma
LOX IMVI melanoma = test system: LOX IMVI melanoma
SK-MEL-28 melanoma = test system: SK-MEL-28 melanoma
SK-MEL-2 melanoma = test system: SK-MEL-2 melanoma
EKVX NSCLC = test system: EKVX NSCLC
SN12C renal = test system: SN12C renal
UO-31 renal = test system: UO-31 renal
TK-10 renal = test system: TK-10 renal
ACHN renal = test system: ACHN renal
CAKI-1 renal = test system: CAKI-1 renal
CCRF-CEM leukemia = test system: CCRF-CEM leukemia
MOLT-4 leukemia = test system: MOLT-4 leukemia

Measured: growth

COc1ccccc1NS(=O)(=O)c1cccc(C(=O)Nc2ccc(Br)cc2)c1
active: SK-MEL-5 melanoma -31.7%
inactive: HCT-15 colon 37.8% | HT29 colon 46.6% | SNB-75 CNS 65.9% | SNB-19 CNS 53.4% | U251 CNS 62% | PC-3 prostate 25.4% | UACC-62 melanoma 32.1% | LOX IMVI melanoma 42.4% | SK-MEL-28 melanoma 62.9% | SK-MEL-2 melanoma 57.7% | EKVX NSCLC 20.1% | SN12C renal 51.8% | UO-31 renal 27.3% | TK-10 renal 61.5% | ACHN renal 46.2% | CAKI-1 renal 27.5% | CCRF-CEM leukemia 40.1% | MOLT-4 leukemia 26.8%

C/C(=N\NC(=O)CSc1nc2ccccc2c(=O)n1CCc1ccc(S(N)(=O)=O)cc1)c1ccccn1
inactive: HCT-15 colon 26.8% | HT29 colon 31.5% | SNB-75 CNS 74.5% | SNB-19 CNS 46.6% | U251 CNS 31.8% | PC-3 prostate 50.7% | SK-MEL-5 melanoma 24.9% | UACC-62 melanoma 19.5% | LOX IMVI melanoma 13.8% | SK-MEL-28 melanoma 37.6% | SK-MEL-2 melanoma 47.2% | EKVX NSCLC 30.5% | SN12C renal 38.5% | UO-31 renal 29.8% | TK-10 renal 34.5% | ACHN renal 21.2% | CAKI-1 renal 37.6% | CCRF-CEM leukemia 20.6% | MOLT-4 leukemia 17.7%

COc1ccc(CNCCN2C(=O)c3ccc4c5c(ccc(c35)C2=O)C(=O)N(CCNCc2ccc(OC)c(OC)c2OC)C4=O)c(OC)c1OC
inactive: TK-10 renal 30.3%
active: HCT-15 colon -51.2% | HT29 colon -45.7% | SNB-75 CNS -12.6% | SNB-19 CNS -13.6% | U251 CNS -46.1% | PC-3 prostate 0.0353% | SK-MEL-5 melanoma -93.9% | UACC-62 melanoma -72.2% | LOX IMVI melanoma -27.9% | SK-MEL-28 melanoma -7.81% | SK-MEL-2 melanoma -62.9% | EKVX NSCLC -28.3% | SN12C renal -77.3% | UO-31 renal -19.6% | ACHN renal -51.1% | CAKI-1 renal -12.3% | CCRF-CEM leukemia -14.8% | MOLT-4 leukemia -35.2%

O=S(=O)(NCCNc1nccc(-c2c(-c3cccc(O)c3)nc3occn23)n1)c1ccc(C(F)(F)F)cc1
inactive: HCT-15 colon 108% | HT29 colon 72.9% | SNB-75 CNS 92.5% | SNB-19 CNS 115% | U251 CNS 104% | PC-3 prostate 99.7% | SK-MEL-5 melanoma 55.7% | UACC-62 melanoma 26.7% | LOX IMVI melanoma 75.1% | SK-MEL-28 melanoma 58.3% | SK-MEL-2 melanoma 93.7% | EKVX NSCLC 105% | SN12C renal 102% | UO-31 renal 93.9% | TK-10 renal 137% | ACHN renal 84.4% | CAKI-1 renal 69.6% | CCRF-CEM leukemia 106% | MOLT-4 leukemia 111%

CC(Oc1ccc(C(=O)O)cc1C(F)(F)F)c1ccc(Oc2ccccc2)cn1 (configuration not stated)
inactive: HCT-15 colon 80.6% | HT29 colon 121% | SNB-75 CNS 90.1% | SNB-19 CNS 96.7% | U251 CNS 94.4% | PC-3 prostate 108% | SK-MEL-5 melanoma 98.7% | UACC-62 melanoma 91.8% | LOX IMVI melanoma 97% | SK-MEL-28 melanoma 95.1% | SK-MEL-2 melanoma 123% | EKVX NSCLC 103% | SN12C renal 98.3% | UO-31 renal 79.2% | TK-10 renal 99.5% | ACHN renal 104% | CAKI-1 renal 95.9% | CCRF-CEM leukemia 101% | MOLT-4 leukemia 106%

O=C(CCN1CCCC1)Nc1ccc2c(NCCc3ccccc3)c3ccccc3nc2c1
active: HT29 colon 4.99% | SNB-75 CNS -70.8% | SNB-19 CNS -17.9% | U251 CNS -24% | PC-3 prostate -36% | UACC-62 melanoma -55.1% | LOX IMVI melanoma -68% | SK-MEL-28 melanoma -17.4% | SK-MEL-2 melanoma -58.8% | EKVX NSCLC -4.89% | SN12C renal -12.5% | UO-31 renal -10.8% | TK-10 renal 3.29% | CAKI-1 renal 4.47% | CCRF-CEM leukemia -9.81% | MOLT-4 leukemia -17.6%
inactive: HCT-15 colon 12% | SK-MEL-5 melanoma 11.2% | ACHN renal 11%

COc1ccc(CC(C)=C(c2ccc(OCCN3CCCCCC3)cc2)c2ccc(OCCN3CCCCCC3)cc2)cc1
active: HCT-15 colon -95.9% | HT29 colon -85% | SNB-75 CNS -92.9% | SNB-19 CNS -95% | U251 CNS -91.4% | PC-3 prostate -87.2% | SK-MEL-5 melanoma -97.9% | UACC-62 melanoma -97.1% | LOX IMVI melanoma -100% | SK-MEL-28 melanoma -99.1% | SK-MEL-2 melanoma -82.2% | EKVX NSCLC -93.6% | SN12C renal -92.4% | UO-31 renal -98.8% | TK-10 renal -87.3% | ACHN renal -100% | CAKI-1 renal -92.5% | CCRF-CEM leukemia -57.9% | MOLT-4 leukemia -67.5%

C=C1C(=O)O[C@H]2[C@H]1CC/C(COC(=O)NCc1c[nH]c3ccc(Cl)cc13)=C\CC[C@@]1(C)O[C@@H]21
inactive: SNB-19 CNS 32.3%
active: HCT-15 colon -60.2% | HT29 colon -78.8% | SNB-75 CNS -6.74% | U251 CNS -3.11% | PC-3 prostate 9.72% | SK-MEL-5 melanoma -17.6% | UACC-62 melanoma -73.8% | LOX IMVI melanoma -76.3% | SK-MEL-28 melanoma -63% | SK-MEL-2 melanoma -6.51% | EKVX NSCLC -22.4% | SN12C renal -60.1% | UO-31 renal -99.6% | TK-10 renal -53.9% | ACHN renal -98% | CAKI-1 renal -96.4% | CCRF-CEM leukemia -11.1% | MOLT-4 leukemia 3.46%
